The list is not random: actives were taken first. Their share in the collection is about 2.4%.
Pol beta inh: blocks human DNA polymerase beta activity. P06746. Pol beta primer extension/strand displacement, fluorescence kinetic. Potency, µM (titrated, usually from 114 µM), without a hit: at the top dose activity change, negative = inhibition, actives largely listed as inhibitors. actives 1.3% (n = 340,000); note: % is set by controls: 0 for no effect and ±100 for the full control effect
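Human Pol beta at 10 nM; strand-displacement substrate 50 nM final. Compound exposure 15 min at room temperature before start, reaction 10 min at room temperature.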
Pol kappa inh: DNA polymerase kappa (human) inhibition. purified Pol kappa, fluorescent DNA synthesis assay, 10 min. Potency, µM (series often up to 107 µM), for the others: at the highest dose activity, negative = inhibition, actives largely listed as inhibitors. actives 0.53% (n = 400,000); note: % is set by controls: 0 for no effect and ±100 for the full control effect
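10 nM Pol kappa preincubated 15 min at room temperature with compounds, then reaction started with substrate at 50 nM final. Fluorescence read kinetically at 0 and 10 min; buffer-only wells served as negative control.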
APEX1 inh: APE1 (human) endonuclease inhibition | P27695 | recombinant APE1, TAMRA/BHQ-2 abasic DNA cleavage fluorescence | Potency, µM (highest dose often 65.8 µM), for inactives: top-dose activity change, negative = inhibition, hits mostly inhibitors | actives 0.35% (n = 350,000) | AID 2517;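 note: plate controls were vehicle for no effect and reference inhibitor for full effect; nearly all actives have a fitted effect of over 55% in size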
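Enzyme (0.75 nM final) and test compound are incubated 15 min at room temperature before adding 50 nM quenched THF abasic-site duplex. Cleavage dequenches TAMRA, followed at 525/598 nm over three reads one minute apart.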
Pol eta inh: DNA polymerase eta (human) inhibition. Q9Y253. recombinant Pol eta, fluorescent DNA replication assay. Potency, µM (titrated, usually from 114 µM), inactives show at the highest dose activity change, negative = inhibition, usual class: inhibitors. actives 1.2% (n = 390,000). AID 588591; note: % is set by controls: 0 for no effect and ±100 for the full control effect
Target sequence (Q9Y253 whole entry, looked up): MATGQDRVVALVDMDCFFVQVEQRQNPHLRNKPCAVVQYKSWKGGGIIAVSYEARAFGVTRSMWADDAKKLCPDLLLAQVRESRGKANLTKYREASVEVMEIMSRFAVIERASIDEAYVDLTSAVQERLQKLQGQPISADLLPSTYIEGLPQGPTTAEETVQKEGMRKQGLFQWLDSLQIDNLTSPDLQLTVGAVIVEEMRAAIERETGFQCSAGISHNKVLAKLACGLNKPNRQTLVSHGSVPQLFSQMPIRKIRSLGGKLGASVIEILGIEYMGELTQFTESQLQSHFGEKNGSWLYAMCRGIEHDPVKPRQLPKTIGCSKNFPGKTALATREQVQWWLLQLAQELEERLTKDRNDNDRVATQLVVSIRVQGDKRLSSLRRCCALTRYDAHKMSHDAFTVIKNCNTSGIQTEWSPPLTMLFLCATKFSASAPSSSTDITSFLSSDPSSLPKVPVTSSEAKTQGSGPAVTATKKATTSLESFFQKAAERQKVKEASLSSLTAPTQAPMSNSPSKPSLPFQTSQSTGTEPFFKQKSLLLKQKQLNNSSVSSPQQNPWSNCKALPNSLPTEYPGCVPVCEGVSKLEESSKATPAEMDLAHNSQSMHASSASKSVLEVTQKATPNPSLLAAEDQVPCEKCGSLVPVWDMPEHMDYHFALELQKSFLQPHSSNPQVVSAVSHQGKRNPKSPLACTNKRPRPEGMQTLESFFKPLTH
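Fluorescent replication assay: 50 nM final substrate added after a 15 min room-temperature compound preincubation with 10 nM enzyme. Signal taken at 0 min and again at 10 min.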
GLS inh: glutaminase GLS (human) inhibition. Potency, µM (top dose mostly 45.5 µM), inactives show at the highest dose activity change, negative = inhibition, most hits filed as inhibitors. O94925. AID 624170. GLS enzymatic activity, qHTS titration. actives 0.21% (n = 410,000); note: % is set by controls: 0 for no effect and ±100 for the full control effect
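hKGA; 45 mM KH2PO4 pH 8.2 + 0.02% Tween-20; cpd via pin tool; 1 mM Gln soln; GluOx/HRP/Amplex Red; RT 30 min; fluor. t0 & final.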
Pol iota inh: blocks human DNA polymerase iota activity; Pol iota fluorescent replication assay, 10 min; Potency, µM (titrated, usually from 115 µM), without a hit: at the top dose activity, negative = inhibition, hits mostly inhibitors; actives 1% (n = 390,000); AID 588590
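Fluorescent replication assay read twice, at 0 min and 10 min after adding 50 nM (final) substrate. Enzyme (10 nM) and compounds were first incubated 15 min at room temperature; enzyme-free buffer wells were negative controls.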
* = called active by the depositor; [ ] = another dose, or the depositor's remark. Calls come from the whole dose curve; as a rule, active = well fitted curve in the direction sought with a large enough effect; inconclusive = small, poorly fitted or top-dose-only effect, or another doubt; inactive = no such curve, though single readings can be large; an effect the other way counts as inactive or inconclusive. Potency is the fitted concentration of half-maximal effect.

What do the screens show for `Cc1ccc(CCC(=O)Nc2ccc(S(N)(=O)=O)cc2)o1`?
Pol beta inh: -20.4%; Pol kappa inh: -26.5%; APEX1 inh: -2.1%; Pol eta inh: 14.1µM*; GLS inh: -22.5%; Pol iota inh: -16.0%

What do the screens show for `COc1cc(N2C(=O)C=CC2=O)ccc1N1C(=O)C=CC1=O`?
Pol kappa inh: 39.8µM*; Pol eta inh: 25.1µM*; GLS inh: 63.3%; Pol iota inh: 39.8µM*

Results for CC(=O)c1ccccc1NS(=O)(=O)c1cccc2nsnc12 ?
Pol beta inh: 25.1µM*; Pol kappa inh: 79.4µM*; APEX1 inh: 5.32µM*; Pol eta inh: 50.1µM*; GLS inh: -13.4%; Pol iota inh: 44.7µM*

How did O=C(C1CCC(Cn2c(=O)c3sccc3n(Cc3ccccc3F)c2=O)CC1)N1CCOCC1 (stereo unspecified) do in these assays?
Pol beta inh: 1.4%; Pol kappa inh: 0.0%; Pol eta inh: -10.0%; GLS inh: 4.7%; Pol iota inh: 9.2%

How did CCOC(=O)COc1ccc(Br)cc1/C=C/c1[nH]c(=O)[nH]c(=O)c1[N+](=O)[O-] do in these assays?
Pol beta inh: 56.2µM*; Pol kappa inh: -9.3%; APEX1 inh: -0.7%; Pol eta inh: 44.7µM*; GLS inh: 0.0%; Pol iota inh: inconclusive

How did CN(C)c1ccc(/C=C/c2ccnc3ccccc23)cc1N do in these assays?
Pol kappa inh: -16.4%; Pol iota inh: 79.4µM*

What do the screens show for `COc1cccc(OCC(=O)NNC(=O)CCc2ccccc2)c1`?
Pol beta inh: 8.4%; Pol kappa inh: -4.4%; APEX1 inh: 8.2%; Pol eta inh: -20.3%; GLS inh: 0.7%; Pol iota inh: 17.2%

How did O=C(CSc1ncccn1)N1CCN(Cc2ccccc2)CC1 do in these assays?
Pol beta inh: 7.2%; Pol kappa inh: -6.3%; APEX1 inh: 0.9%; Pol eta inh: -13.5%; GLS inh: 0.9%; Pol iota inh: 8.6%

What do the screens show for `CC(=O)c1c(C)[nH]c(C(=O)OCC(=O)Nc2ncc(Cl)c(C)c2Cl)c1C`?
Pol beta inh: inconclusive; Pol kappa inh: -29.8%; APEX1 inh: -2.9%; Pol eta inh: 89.1µM*; GLS inh: -1.4%; Pol iota inh: inconclusive

What do the screens show for `N#Cc1ccsc1NC(=O)CSc1nnnn1-c1ccc(O)cc1`?
Pol beta inh: inconclusive; Pol kappa inh: 0.0%; APEX1 inh: 5.6%; Pol eta inh: 50.1µM*; GLS inh: -12.6%; Pol iota inh: inconclusive

Results for Cc1cc(O)c(C(C)C)cc1C1(c2cc(C(C)C)c(O)cc2C)OC(=O)c2ccccc21 ?
Pol beta inh: 4.6%; Pol kappa inh: -3.5%; APEX1 inh: -11.3%; Pol eta inh: -26.2%; GLS inh: -1.4%; Pol iota inh: -2.4%

What do the screens show for `O=C(CSc1ncc(S(=O)(=O)c2ccc(Cl)cc2)c(=O)[nH]1)Nc1cccc(C(F)(F)F)c1`?
Pol beta inh: inconclusive; Pol kappa inh: -1.8%; Pol eta inh: -26.2%; GLS inh: 4.7%; Pol iota inh: inconclusive

What do the screens show for `COc1ccc(-c2cc3nc4ccccc4n3c(N)c2C#N)cc1`?
Pol beta inh: 3.98µM*; Pol kappa inh: -5.9%; APEX1 inh: -4.1%; Pol eta inh: -10.4%; GLS inh: 3.4%; Pol iota inh: 19.8%

Results for Cc1cccnc1NC(=S)NC(=O)/C=C/c1ccco1 ?
Pol beta inh: -10.5%; Pol kappa inh: -38.4%; APEX1 inh: inconclusive; Pol eta inh: inconclusive; GLS inh: 5.8%; Pol iota inh: inconclusive

What do the screens show for `Cc1ccc(S(=O)(=O)N2CCCCC2)cc1C(=O)NC1CC(C)(C)NC(C)(C)C1`?
Pol kappa inh: 1.1%; APEX1 inh: 11.7%; Pol eta inh: -19.4%; GLS inh: 5.7%; Pol iota inh: 25.9%

What do the screens show for `CC1(C)CC(=O)C2=C(C1)Nc1ccccc1S2`?
Pol beta inh: -0.5%; Pol kappa inh: -2.8%; APEX1 inh: 0.6%; Pol eta inh: 0.0%; GLS inh: 10µM*; Pol iota inh: 4.5%

What do the screens show for `O=C(COc1ccccc1)Nc1sc2c(c1C(=O)Nc1ccccc1)CCCCC2`?
Pol beta inh: 17.8µM*; Pol kappa inh: inconclusive; Pol eta inh: 79.4µM*; GLS inh: -11.7%; Pol iota inh: inconclusive

How did N[C@@H](Cc1cc(-c2ccc(Cl)cc2Cl)cc(CP(=O)(O)O)c1O)C(=O)O do in these assays?
Pol kappa inh: 1.78µM*; APEX1 inh: -10.8%

Results for O=C(CSc1ccccc1)Nc1ccc(C(=O)Nc2ccc(O)cc2)cc1 ?
Pol beta inh: 79.4µM*; Pol kappa inh: -9.8%; APEX1 inh: 4.2%; Pol eta inh: -3.1%; GLS inh: 2.9%; Pol iota inh: -18.6%

How did CN(C)c1ccc(/C=C2\C(=N)N3N=C(CC(=O)N4CCCCC4)SC3=NC2=O)cc1 do in these assays?
Pol beta inh: inconclusive; Pol kappa inh: inconclusive; APEX1 inh: -14.1%; Pol eta inh: inconclusive; GLS inh: 13.4%; Pol iota inh: 50.1µM*

How did O=C(O)c1cccc2c1C(=O)c1ccc(-c3ccc(F)cc3OCc3ccccc3)cc1S2(=O)=O do in these assays?
Pol kappa inh: -32.8%; APEX1 inh: 37.1%; Pol eta inh: 79.4µM*; GLS inh: 31.2%; Pol iota inh: inconclusive

Results for COc1ccc(-c2nnc(SCC(=O)NCc3ccco3)o2)cc1 ?
Pol beta inh: -18.3%; Pol kappa inh: -3.9%; APEX1 inh: 0.1%; Pol eta inh: -0.1%; GLS inh: -0.9%; Pol iota inh: -1.6%

What do the screens show for `COC(=O)c1cccc(NS(=O)(=O)c2ccc(OC)cc2)c1C`?
Pol beta inh: 30.9%; Pol kappa inh: -7.2%; APEX1 inh: 14.6%; Pol eta inh: -11.5%; GLS inh: -5.6%; Pol iota inh: -4.3%

Results for Oc1ccccc1Oc1ncc(Br)c(Cl)n1 ?
Pol beta inh: 22.4µM*; Pol kappa inh: -39.8%; APEX1 inh: inconclusive; Pol eta inh: -3.3%; GLS inh: 17.6%; Pol iota inh: 50.1µM*
